Assay outcomes: PubChem BioAssay, National Center for Advancing Translational Sciences (NCATS)
Sm TGR block – S. mansoni TGR enzyme inhibition. Q962Y6. purified TGR, DTNB reduction, TNB absorbance 405 nm. Potency, µM (doses to about 114 µM), inactives show top-dose activity change, negative = inhibition, usual class: inhibitors. hit rate 3% among 360,000; also: nearly all actives have a fitted effect of over 60% in size
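First, TGR (20 nM dispensed) and NADPH were mixed with compound. Second, a 15 min room-temperature incubation followed. Third, further NADPH and then DTNB were added to start the reaction. Finally, TNB absorbance was monitored kinetically.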
Marburg entry inh – inhibitors of Marburg virus binding or cell entry; Marburg virus pseudotyped entry inhibition, cell reporter; Potency, µM (titrated, usually from 37.8 µM), for inactives: at the top dose activity change, negative = inhibition, most hits filed as inhibitors; hit rate 1.8% among 300,000; calls by dose curve; tested in HEK293 cells
RE007 growth inh – less growth of the S. pombe RE007 Vpr strain. S. pombe RE007 Vpr strain, BacTiter-Glo ATP luminescence, 24 h. hit rate 0.21% among 360,000. Potency, µM (top dose mostly 92.2 µM), inactives show at the highest dose activity change, negative = less growth, usual class: inhibitors; active = well fitted falling curve with a large enough effect; inconclusive = small, poorly fitted or top-dose-only effect; inactive = no such curve, though single readings can be large or run the other way; also: nearly all actives have a fitted effect of over 50% in size
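Fission yeast RE007 carrying one integrated HIV-1 vpr copy, seeded at OD 0.01 in PMG+AL medium with 23 nL pinned compound. Grown 24 h at 30 degrees; viability read by BacTiter-Glo luminescence after 5 min.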
Lassa entry inh – blocks Lassa virus binding to or entry into cells; Lassa virus pseudotype entry inhibition, cell reporter; Potency, µM (top dose mostly 37.9 µM), without a hit: top-dose activity change, negative = inhibition, actives largely listed as inhibitors; hit rate 1.2% among 300,000; calls by dose curve; tested in HEK293 cells; also: nearly all actives have a fitted effect of over 50% in size
HCV inhibitor – blocks hepatitis C virus. Huh7.5.1 HCVcc-Cre infection, luciferase reporter, 44 h. Potency, µM (series often up to 41.8 µM), for inactives: at the highest dose activity change, negative = inhibition, most hits filed as inhibitors. hit rate 3.4% among 340,000
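Infectious HCVcc-Cre (~0.5 moi) was added to cells just after compound, with cells seeded 4 h earlier at 1,000 per well. Luciferase activity after 44 h culture reported infection; substrate was incubated 15 min at room temperature before reading.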
FMDV inh – blocks foot and mouth disease virus; Potency, µM (series often up to 57.9 µM), for inactives: at the top dose activity change, negative = inhibition, most hits filed as inhibitors; AID 1159524; hit rate 1.2% among 410,000; FMDV antiviral cell-based qHTS; calls by dose curve; tested in HEK293T cells; also: read-out not given here; nearly all actives have a fitted effect of over 45% in size
An asterisk follows results filed as active; ? = inconclusive; . = not tested or not shown; [ ] = another dose, or the depositor's remark. Shown are actives, neighbours in structure and some others; about 7.2% of the full set was active somewhere. Unless noted, calls follow the shape of the dose curve; as a rule, active = well fitted curve in the direction sought with a large enough effect; inconclusive = small, poorly fitted or top-dose-only effect, or another doubt; inactive = no such curve, though single readings can be large; an effect the other way counts as inactive or inconclusive. % is scaled to controls: 0 for no effect and ±100 for the full control effect; potency is read from the fitted curve at half-maximal effect.

SMILES	Sm TGR block	Marburg entry inh	RE007 growth inh	Lassa entry inh	HCV inhibitor	FMDV inh
COc1ccc(C(=O)CC(=O)c2ccc(OC)cc2)cc1	-27%	23%	2%	2%	1%	27%
CCOc1ccc(NC(=O)COC(=O)CCC(=O)c2cccs2)cc1	-8%	.	-2%	.	15%	-9%
CCN1CCN(C(c2ccc(F)cc2)c2nnnn2Cc2cccs2)CC1 (configuration not stated)	0%	?	-11%	12%	-6%	-17%
CCCCC(=O)NC(c1cccc([N+](=O)[O-])c1)c1ccc2cccnc2c1O (configuration not stated)	.	.	-2%	.	?	8%
Cc1ccc2c(c1)c(=O)c(C(=O)c1ccc3c(c1)OCO3)cn2Cc1ccc(Cl)cc1	-12%	?	.	-17%[46.1 µM]	.	0%
Cn1cc(SCC(=O)Nc2ccc3c(c2)OCO3)c2ccccc21	1%	.	-14%	.	-6%	8%
O=C1CC(c2ccc3c(c2)OCO3)Sc2nc3ccccc3n21 (configuration not stated)	-10%	?	-13%	?	9%	18µM*
COC(=O)N1C(c2ccccc2)=Cc2ccccc2C1C1(C(=O)OC)CCCC1=O (configuration not stated)	.	-1%[14.2 µM]	.	?	.	.
C/C=C/c1cccc(-c2nc(C(=O)N3CCOCC3)cc3c2[C@@H](CCO)N(C(=O)NC(C)C)C3)c1	.	.	1%	.	.	-13%
CCS(=O)(=O)c1ccc(OC)c(Nc2ncc(-c3cccc(F)c3)o2)c1	.	.	.	-34%	.	.
COc1ccc2c(c1)CC/C(=C\c1ccc(C)o1)C2=O	22µM*	.	17%	.	-26%	62%
c1ccc(-c2ccc(-c3cn4c(n3)CCC4)cc2)cc1	0%	7.1µM*	?	10µM*	?	?
COc1ccc(CCNC(=S)c2ccccc2)cc1OC	-3%	1%	-1%	.	8.9µM*	?
COc1ccc(/C=C2\C(=O)ON=C2c2ccccc2)cc1	?	?	?	22%[46.1 µM]	9%	35µM*
COc1ccc(C2CC23N=C(c2ccccc2)OC3=O)cc1 (configuration not stated)	22µM*	?	24%	-16%	27%	22µM*
O=C(COC(=O)c1cc2ccccc2cc1O)NC(=O)NCc1ccco1	45µM*	18%[14.2 µM]	6%	8%	4%	-7%
CC(C)CCN(C(=O)c1ccncc1)c1c(N)n(Cc2ccccc2)c(=O)[nH]c1=O	-20%	.	7%	.	-17%	-8%
Cc1ccccc1OCC(=O)Nc1ccc(OCc2cc(=O)n3ccccc3n2)cc1	5%	.	.	26%[46.1 µM]	.	-2%
O=C(CCN1CCOCC1)c1ccc(Cl)cc1	0%	-5%[46.1 µM]	40µM*	?	-12%	-13%
O=c1nc2sc3ccccc3n2c(=O)n1-c1ccc(Cl)c(Cl)c1	-4%	16%[46.1 µM]	.	1%[46.1 µM]	.	23%
Fc1ccc(C(c2nnnn2C2CCCC2)N(Cc2ccco2)CC2CCCO2)cc1 (configuration not stated)	-11%	?	-19%	?	-14%	8%
COC(=O)CSc1nc2c(c(-c3ccco3)c1C#N)CCCC2	3.2µM*	10%	0%	-13%	?	-25%
CN(C)c1cc(-c2ccc(Cl)cc2)oc(=O)c1Cl	-21%	-2%[46.1 µM]	18%	15%	-23%	-14%
O=C(CSc1nc(-c2ccccc2)[nH]c1-c1ccccc1)Nc1ccc2c(c1)OCCO2	-3%	?	.	?	.	1%
CN(Cc1ccco1)C(=O)CN1C(=O)NC(c2ccccc2)(c2ccccc2)C1=O	35µM*	7%	-7%	-3%	25%	-20%
CCOC(=O)C1=CC[C@@H](c2ccco2)N(S(=O)(=O)c2ccc(C)cc2)[C@H]1C(=O)OCC	32µM*	.	-4%	.	12%	78%
O=C(c1cccs1)N1N=C(c2ccccc2)CC1c1ccccc1 (configuration not stated)	8%	?	11%	?	14µM*	.
CCC(=O)n1nc(-c2ccco2)nc1SCc1ccccc1	8.9µM*	11%[46.1 µM]	12%	?	28%	18%
CCC(=O)NC(c1ccco1)c1cc(Cl)c2cccnc2c1O (configuration not stated)	0%[57.1 µM]	?	?	?	6.3µM*	-15%
O=C(NCc1ccc2c(c1)OCO2)C(=O)NCC1OCCN1S(=O)(=O)c1ccc(Br)cc1 (configuration not stated)	7%	-26%[46.1 µM]	2%	?	10µM*	-25%
